ELG1 repair inh – qHTS screen for small molecules that inhibit ELG1-dependent DNA repair in human embryonic kidney (HEK293T) cells expressing luciferase-tagged ELG1. 330,000 tested, 2.3% active. Potency, µM (series often up to 46.1 µM), inactives show at the top dose activity change, negative = inhibition, actives largely listed as inhibitors. HEK293T ELG1-luciferase reporter, luminescence, 16 h; DNA damage induced by 5-fluorouridine; also: % is scaled to controls: 0 for no effect and ±100 for the full control effect; nearly all actives have a fitted effect of over 55% in size
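Step one: seed 2,000 cells per well. Step two: pin-transfer compound or DMSO alongside 5-fluorouridine. Step three: incubate 16 hr, 37 °C, 5% CO2. Step four: add ONE-Glo, wait 30 min, read luminescence.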
ELG1 genotoxic – qHTS screen for small molecules that induce genotoxicity in human embryonic kidney (HEK293T) cells expressing luciferase-tagged ELG1; HEK293T ELG1-luciferase reporter, luminescence, 16 h; Potency, µM (titrated, usually from 46 µM), without a hit: at the top dose activity change, positive = activation, hits mostly activators; 330,000 tested, 1.3% active; AID 504466, 2011; also: % of control where 0% means no effect; nearly all actives have a fitted effect of over 60% in size
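16 hr compound incubation (37 °C, 5% CO2) of HEK293T cells carrying luciferase-tagged ELG1; luciferase then measured by ONE-Glo luminescence after 30 min at RT.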
SMN2 splice enh – qHTS Assay for Enhancers of SMN2 Splice Variant Expression. HEK293 SMN2-luciferase splicing reporter, luminescence, 30-36 h. Potency, µM (doses to about 46.1 µM), inactives show top-dose activity change, positive = activation, hits mostly activators. 210,000 tested, 2.8% active; also: % of control where 0% means no effect; nearly all actives have a fitted effect of over 55% in size
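qHTS luciferase splicing reporter: luminescence rises when SMN2 exon 7 is included in transfected HEK293 cells. Compound exposure lasted 30-36 h at 37C, with 4.5 mM final sodium butyrate as control, followed by a ONE-Glo read.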
Rab9 promoter act – qHTS Assay for Rab9 Promoter Activators; Huh7 Rab9 promoter-luciferase reporter, luminescence, 24 h; Potency, µM (highest dose often 9.22 µM), for the others: at the top dose activation, negative = inhibition, hits mostly activators; 320,000 tested, 2.8% active; AID 485297, 2010; also: % of control where 0% means no effect; nearly all actives have a fitted effect of over 60% in size
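Huh7 cells stably carrying a Rab9 promoter-luciferase reporter, 1500 cells per well in OP-MEM I with 10% FBS, treated with compound 24 hours at 37C. Luciferase activity read by luminescence after 10 minutes with Amplite reagent.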
NPC1 prom act – qHTS Assay for NPC1 Promoter Activators; Huh7 NPC1 promoter luciferase reporter, 24 h; AID 485313, 2010; 320,000 tested, 2.4% active; Potency, µM (top dose mostly 9.22 µM), inactives show at the top dose activation, most hits filed as activators; also: % of control where 0% means no effect; nearly all actives have a fitted effect of over 60% in size
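Cells: Huh7 expressing luciferase under the NPC1 promoter, 1500/well. Seeded 2 h, compound added, incubated 24 h at 37 °C. Luciferase reagent, 10 min ambient, then luminescence.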
FLuc modulator – qHTS profiling assay for firefly luciferase inhibitor/activator using purifed enzyme and Km concentrations of substrates (counterscreen for miR-21 project) | purified FLuc, Km substrates, luminescence inhibition | AID 588342, 2011 | Potency, µM (doses to about 57.5 µM), for the others: at the highest dose activity change, negative = inhibition, usual class: inhibitors | Luciferin 4-monooxygenase (Photinus pyralis), P08659 | 360,000 tested, 6.9% active;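 also: plate controls were vehicle for no effect and reference inhibitor for full effect; nearly all actives have a fitted effect of over 55% in size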
Target sequence (P08659 whole entry, looked up): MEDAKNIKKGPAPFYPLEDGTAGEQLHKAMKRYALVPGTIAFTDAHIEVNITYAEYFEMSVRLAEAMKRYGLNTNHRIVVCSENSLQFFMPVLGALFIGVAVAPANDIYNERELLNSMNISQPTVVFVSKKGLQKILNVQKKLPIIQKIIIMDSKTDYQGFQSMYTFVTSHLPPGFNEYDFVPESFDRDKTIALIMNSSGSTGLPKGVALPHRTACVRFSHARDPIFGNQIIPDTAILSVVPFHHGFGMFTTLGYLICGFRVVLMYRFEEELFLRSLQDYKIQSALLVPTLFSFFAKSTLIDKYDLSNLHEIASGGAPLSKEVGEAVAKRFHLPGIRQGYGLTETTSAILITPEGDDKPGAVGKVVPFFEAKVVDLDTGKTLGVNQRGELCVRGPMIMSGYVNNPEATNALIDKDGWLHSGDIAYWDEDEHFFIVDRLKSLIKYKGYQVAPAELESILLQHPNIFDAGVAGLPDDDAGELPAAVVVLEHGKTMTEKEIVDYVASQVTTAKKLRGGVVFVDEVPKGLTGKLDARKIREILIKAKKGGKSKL
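Biochemical qHTS of compounds, final roughly 60 µM downward over six points, against 10 nM purified firefly luciferase using Km concentrations of substrates (10 uM D-luciferin, 10 uM ATP) in Tris acetate pH 7.5 buffer; luminescence output.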
The depositor's hits bear a star; ? = inconclusive; · = not tested or not shown; [ ] = another dose, or the depositor's remark. A selection: hits, their analogues and other compounds. The true share with any hit is near 9.4%. Calls follow the shape of the dose curve; as a rule, active = well fitted curve in the direction sought with a large enough effect; inconclusive = small, poorly fitted or top-dose-only effect, or another doubt; inactive = no such curve, though single readings can be large; an effect the other way counts as inactive or inconclusive. Potency is read from the fitted curve at half-maximal effect.

SMILES	ELG1 repair inh	ELG1 genotoxic	SMN2 splice enh	Rab9 promoter act	NPC1 prom act	FLuc modulator
CCCC=O	·	·	20%	·	·	·
c1csc(-c2nc3ccccn3c2NC2CCCCC2)c1	-8%	-7%	-8%	-2%	-3%	-5%
O=C(COC(=O)c1ccc(Cl)nc1)c1ccc2c(c1)OCCO2	?	?	-3%	1.6µM*	4µM*	0.76µM*
CC(C)(C)OC(=O)N1CCC(c2c(C(=O)NCc3cccc(Cl)c3)cnn2-c2ccc(F)cc2)CC1	·	·	·	·	·	4%
CCOC(=O)c1c(NC(=O)/C=C/c2ccc(C)cc2)sc2c1CCCC2	·	·	-7%	·	·	-1%
CC(C)OC(=O)c1ccc(NC(=O)c2ccco2)cc1	?	2.8µM*	·	3.2µM*	2.5µM*	13µM*
COc1cc(-c2nnc(NC(=O)c3ccco3)o2)cc(OC)c1OC	?	5%	·	-5%	-1%	-3%
N/C(=N/OCC(=O)Nc1cccc2ccccc12)c1nonc1N	2%	-2%	-11%	1%	3%	-6%
Nc1ccccc1SCc1cn2ccccc2n1	?	?	11µM*	1.8µM*	2.2µM*	6.7µM*
Cc1cc(Br)ccc1NC(=O)C(Cc1ccccc1)NS(=O)(=O)c1ccc(Br)s1 (stereo not given)	·	·	6%	·	·	-9%
O=C(CSc1nnc(-c2ccccc2F)o1)N1CCNC1=O	?	?	·	3.2µM*	2.5µM*	13µM*
CCOc1cc(C2c3c(-c4cc(C)ccc4O)n[nH]c3C(=O)N2CCCOC(C)C)ccc1O (stereo not given)	·	·	0%	·	·	-11%
O=C(/C=C/c1ccco1)Nc1scc(-c2ccccc2)c1C(=O)O	?	?	·	0.5µM*	0.45µM*	4.8µM*
O=S(=O)(Nc1nc2cc3c(cc2nc1Cl)OCCO3)c1ccccc1	?	0%	5%	-3%	-1%	?
COc1ccc(/C=C/C(=O)c2c(O)cc(C)oc2=O)c(OC)c1	?	16µM*	-34%	1.8µM*	3.5µM*	1.3µM*
COc1cc(/C=N/NC(=O)CCC(=O)Nc2ccc(C)cc2)ccc1O	13%	0%	-34%	13%	-2%	-18%
O=C(/C=C/c1ccc(-c2ccccc2[N+](=O)[O-])o1)c1ccc(F)cc1	0%	0%	-4%	14%	4%	13µM*
COc1cccc(OC(=O)c2cc3ccccc3oc2=O)c1	-27%	11%	-3%	-3%	2%	13µM*
Oc1ccc(N=Nc2ccc3c(c2)OCO3)c2ccccc12	?	5.2µM*	·	3.2µM*	?	7.6µM*
CC(=O)Nc1cc2nn(-c3ccccc3)nc2cc1Cl	?	1.3µM*	11µM*	0.5µM*	0.56µM*	1.5µM*
NS(=O)(=O)c1cccc(NC(=O)/C=C/c2cccs2)c1	?	17%	?	?	?	7.6µM*
Cc1cccc(NC(=O)N2CCN(Cc3ccccc3)CC2)c1	?	10%	18%	20%	21%	17µM*
COc1ccc(CN2CCN(S(=O)(=O)c3ccc(F)cc3)CC2)cc1OC	13µM*	-2%	-32%	10%	2%	1%
COc1cc(NS(=O)(=O)c2ccc(NC(=O)c3ccc(C(C)=O)cc3)cc2)nc(OC)n1	·	·	-3%	·	·	?
O=C(NC1=NCCS1)c1ccc(-c2ccc(Cl)cc2)o1	?	2.1µM*	13µM*	2µM*	2µM*	1.9µM*
SMILES	ELG1 repair inh	ELG1 genotoxic	SMN2 splice enh	Rab9 promoter act	NPC1 prom act	FLuc modulator
CC1CCN(c2oc(-c3ccc(COc4ccccc4)o3)nc2C#N)CC1	·	·	·	·	·	1%
COc1cc(Cl)c(S(=O)(=O)NCCc2c(C)[nH]c3c(C)cccc23)cc1Cl	·	·	1%	·	·	-2%
O=C(O)c1ccccc1C(=O)NCC(O)c1ccccc1 (stereo not given)	15%	0%	·	-1%	4%	1%
CS(=O)(=O)c1ccc(-c2nnc(NC(=O)c3ccco3)o2)cc1	?	10%	·	-4%	0%	12µM*
O=Nc1ccc(NO)cc1	·	·	-9%	·	·	·
COc1ccc(C(=O)N2CCN(Cc3ccccc3)CC2)cc1[N+](=O)[O-]	?	-7%	·	-4%	0%	1%
CCC(=O)C1CCCN(C(=O)CCc2nnc(-c3ccc4c(c3)OCO4)o2)C1 (stereo not given)	?	?	·	?	14%	?
COc1ccc(-c2cc(NCc3ccccn3)n3ncnc3n2)cc1	-17%	-4%	5%	-4%	-1%	-3%
O=C1CS/C(=C/C(=O)c2cccc(Cl)c2)N1	17%	14%	10%	1%	5%	?
CCOc1cc(/C=N/O)cc(Br)c1OCC	?	-1%	-40%	1%	-6%	1%
COc1ccc(S(=O)(=O)n2ccc(-c3ccc(OCCN(C)c4ccccn4)cc3)n2)cc1	-19%	-10%	-36%	-15%	-13%	1%
Cc1c(/C=N/Nc2ccc(F)cc2)c(O)n(C)c(=O)c1C#N	6%	4%	·	-7%	2%	24µM*
O=C(C1CCC1)N1CCCc2cc(S(=O)(=O)N3CCN(c4cccc(Cl)c4)CC3)ccc21	·	·	·	·	·	2%
Cc1ccc(C(=O)Nc2nc3ccc(S(C)(=O)=O)cc3s2)o1	?	?	4µM*	2.5µM*	2.8µM*	3µM*
O=C(Nc1ccc(N2CCN(C(=O)c3cccs3)CC2)cc1)c1ccc(F)cc1	18µM*	-22%	·	0%	-2%	1%
CC(C)(C)n1ncc2c(=O)n(CC(=O)NC3CCCCC3)cnc21	?	?	25%	?	?	?
Cc1nc(C)c(C(=O)Nc2ccc(Oc3ccccc3)cc2)o1	6%	0%	-96%	-9%	-5%	24µM*
Cc1nc(SCc2ccc(C#N)cc2)n[nH]1	?	2%	·	9%	11%	-19%
CC(=O)Nc1nc(NC(C)=O)c2[nH]c(CO)nc2n1	·	·	-13%[9.22 µM]	·	·	·
Cc1ccnc(NC(=O)c2ccccc2NC(=O)c2ccc(Cl)cc2Cl)c1	-9%	?	·	-14%	-23%	12µM*
